{"source": "PubChem BioAssay AID488794", "about": "(Sanford-Burnham Center for Chemical Genomics, 2010)", "note": "Out of some 1,000 compounds screened, about 550 (55%) were called active. The set was probably picked from earlier hits. These entries were drawn from the full list. Unmarked numbers belong to inactive results. No stated cut-off is given here; in the data, active means inhibition above about 50%; inactive means the rest.", "data": [{"assay": "NALP3 inhibitors in yeast, repeat test, confirmation, luminescence, single concentration, retest (AID 488794)", "settings": "yeast expressing human NALP3, luminescence read-out; at 10 µM; hits give high values", "values": [{"compound": "CC(C)C(=O)N1CCN(CCN=CC2=C(O)CC(c3ccco3)CC2=O)CC1", "note": "(stereo unspecified)", "inhibition": "62.1% (active)"}, {"compound": "O=[N+]([O-])c1cccc(/C=N/Nc2ncc(Br)cn2)c1", "inhibition": "33.4%"}, {"compound": "CC(C)n1c(COc2ccccc2)nc2ccccc21", "inhibition": "47.7%"}, {"compound": "CCCNc1ncnc2sc(C)c(C)c12", "inhibition": "36.4%"}, {"compound": "CN(C)c1ccnc2sc(C(=O)c3ccccc3)c(N)c12", "inhibition": "53.6% (active)"}, {"compound": "Oc1c(Cl)cc(Cl)c(Cl)c1Cc1c(O)c(Cl)cc(Cl)c1Cl", "inhibition": "98.5% (active)"}, {"compound": "O=C(Oc1c(-c2ccco2)oc2ccccc2c1=O)c1cccnc1", "inhibition": "68.5% (active)"}, {"compound": "O=[N+]([O-])c1c(NCCO)cc(Sc2nc3ccccc3s2)c2nonc12", "inhibition": "48%"}, {"compound": "Cc1ccc2cccc(S(=O)(=O)N3CCN(c4ccccc4F)CC3)c2n1", "inhibition": "47.8%"}, {"compound": "O=C(CC(O)(C(F)(F)F)C(F)(F)F)Nc1ccc(Cl)c(Cl)c1", "inhibition": "99.8% (active)"}, {"compound": "COc1ccccc1C(=O)Nc1ccc(NC(=O)c2ccco2)c(C)c1", "inhibition": "32.3%"}, {"compound": "Cc1ccc(OCc2nc(C#N)c(N3CCCC3)o2)cc1", "inhibition": "53.5% (active)"}, {"compound": "O=C(NCc1ccc2c(c1)OCO2)c1c(O)nc2sccn2c1=O", "inhibition": "38.4%"}, {"compound": "O=C1CSC(=S)N1c1ccc(O)cc1", "inhibition": "59.4% (active)"}, {"compound": "COc1ccccc1OCc1nc2ccccc2s1", "inhibition": "43.2%"}, {"compound": "O=C(Nc1ccccc1Cl)/C(Cl)=C(\\Cl)S(=O)c1ccccc1", "note": "(stereo unspecified)", "inhibition": "74.7% (active)"}, {"compound": "CC(=O)[C@@]12O[C@@H]1C[C@H]1[C@@H]3CC[C@H]4C[C@@H](O)CC[C@]4(C)[C@H]3CC[C@@]12C", "inhibition": "38.2%"}, {"compound": "CCN(CC)c1ccc(/C=N/Nc2nc(C)cc(C)n2)c(O)c1", "inhibition": "63% (active)"}, {"compound": "Cc1cc(C)nc(NC(=O)Nc2ccccc2C(F)(F)F)n1", "inhibition": "34.8%"}, {"compound": "Cc1cccc(NC(=S)NC(=O)c2ccc(Br)o2)c1", "inhibition": "65.7% (active)"}, {"compound": "Cc1ccnc(Nc2nc3ccccc3s2)n1", "inhibition": "27.6%"}, {"compound": "CN=C1C=C/C(=N/N=c2\\ccn(O)cc2C)C=C1C", "inhibition": "57.2% (active)"}, {"compound": "CCCN(CC1CC1)C(=S)NC(=O)c1ccccc1Br", "inhibition": "38.8%"}, {"compound": "Cc1c(C(=O)N2CCCc3ccccc32)oc2ccccc12", "inhibition": "47.9%"}, {"compound": "CCSc1nc2sc3c(c2c(=O)n1-c1ccc(C)cc1)CCN(C)C3", "inhibition": "44.3%"}, {"compound": "N#Cc1nc(Cc2ccccc2)oc1NCCc1ccccc1", "inhibition": "36.6%"}, {"compound": "Cc1ccc(O)c(NC(=O)c2cc(-c3ccco3)on2)c1", "inhibition": "63.7% (active)"}, {"compound": "O=[N+]([O-])/C=C/c1ccc2c(ccn2Cc2ccccc2)c1", "inhibition": "96.3% (active)"}, {"compound": "CC(=NCc1ccc2c(c1)OCO2)C1=C(O)c2ccccc2C1=O", "inhibition": "63.9% (active)"}, {"compound": "CC(C)Sc1ncnc2c1cnn2-c1ccccc1", "inhibition": "46.2%"}, {"compound": "CCc1cc(C(=O)Nc2nnc(C3CC3)s2)sc1C", "inhibition": "40.9%"}, {"compound": "Cc1cc(C(=O)COc2ccc(Br)cc2F)c(C)n1C1CC1", "inhibition": "49.4%"}, {"compound": "CC1(C)CCSC(/C=C/c2ccccc2)=N1", "inhibition": "79.8% (active)"}, {"compound": "Fc1ccccc1-c1cc2cc3c(cc2cn1)OCO3", "inhibition": "39%"}, {"compound": "Cc1cc(C)c(/C=C2\\C(=O)Nc3ccccc32)[nH]1", "inhibition": "36.6%"}, {"compound": "COc1cc(N2C(=O)CSC2=S)cc(OC)c1OC", "inhibition": "35.6%"}, {"compound": "Cc1ccc(OCc2nc3ccccc3n2C)cc1", "inhibition": "57.2% (active)"}, {"compound": "Cn1c(=NC(=O)c2ccco2)sc2cccc(F)c21", "inhibition": "34.1%"}, {"compound": "Cc1ccc(CSc2nsc(C)c2C#N)cc1", "inhibition": "48.2%"}, {"compound": "O=C(CSc1ccc(-c2ccc(-n3cccn3)cc2)nn1)Nc1ccc([N+](=O)[O-])cc1", "inhibition": "18.1%"}, {"compound": "O=C(Nc1ccc2oc(-c3ccccc3F)nc2c1)c1ccco1", "inhibition": "71.3% (active)"}, {"compound": "Nc1c(-c2cccc(Cl)c2)cnn1-c1cccc([N+](=O)[O-])c1", "inhibition": "52.1% (active)"}, {"compound": "O=C(CSc1ncnc2c1oc1ccccc12)NC1CCCC1", "inhibition": "25.1%"}, {"compound": "O=C(COc1ccccc1F)Nc1nc(-c2ccccn2)cs1", "inhibition": "37.1%"}, {"compound": "Cc1ccc(-c2nn(C(C)(C)C)c3ncnc(N)c23)cc1", "inhibition": "63.2% (active)"}, {"compound": "Cn1c(=O)c(C(=O)Nc2ncccn2)c(O)c2ccccc21", "inhibition": "60.2% (active)"}, {"compound": "CCOC(=O)c1c(C)[nH]c(C(=O)COc2ccc3c(c2)OCO3)c1C", "inhibition": "54.5% (active)"}, {"compound": "CCc1noc(C)c1C(=O)Nc1nc2ccc(OC)cc2s1", "inhibition": "55.5% (active)"}, {"compound": "O=C(Nc1ccc(Oc2ccccc2)cc1)c1ccco1", "inhibition": "35.9%"}, {"compound": "C[C@@H]1C[C@@H]2O[C@H]2/C=C\\C=C\\C(=O)Cc2c(Cl)c(O)cc(O)c2C(=O)O1", "inhibition": "66.2% (active)"}, {"compound": "Oc1ccc(Br)cc1/C=N/Nc1ccccn1", "inhibition": "43.2%"}]}]}
